Measurements taken from PMC7862700, “An all-to-all approach to the identification of sequence-specific readers for epigenetic DNA modifications on cytosine”.

Key:
Assay in all cases: DAPPL (digital affinity profiling via proximity ligation, sequencing); 10 mM Tris-HCl pH 7.5, 50 mM NaCl, 1 mM DTT, 4% glycerol, room temperature, 30 min; GST-TFs on glutathione beads, 16-mer random dsDNA library, 0.1% formaldehyde crosslink after washing; high values mean tight binding
FLI1 = biological target: T1, FLI1 (Homo sapiens, UniProt Q01543 1-452); settings: protein: recombinant; tags: N-terminal GST; dsDNA, one strand shown
T1 sequence: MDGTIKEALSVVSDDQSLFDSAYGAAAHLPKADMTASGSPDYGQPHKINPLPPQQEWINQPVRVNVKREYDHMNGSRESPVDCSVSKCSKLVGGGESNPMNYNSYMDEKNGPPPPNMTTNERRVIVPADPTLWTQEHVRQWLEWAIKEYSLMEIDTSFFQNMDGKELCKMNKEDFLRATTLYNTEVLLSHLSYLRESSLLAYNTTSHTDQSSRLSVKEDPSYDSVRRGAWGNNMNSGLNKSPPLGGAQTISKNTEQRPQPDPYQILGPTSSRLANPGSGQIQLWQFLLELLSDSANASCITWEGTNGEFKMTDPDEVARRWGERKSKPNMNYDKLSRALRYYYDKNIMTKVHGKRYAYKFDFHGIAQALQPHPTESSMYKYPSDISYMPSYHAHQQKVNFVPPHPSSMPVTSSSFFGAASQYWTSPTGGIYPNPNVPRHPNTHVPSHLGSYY
Method in brief: (§1)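 The binding signal reported is, for every hexamer, its read frequency for a factor over its read frequency for the tag-only sample. Reads came from pools of yeast-expressed, GST-fused human transcription factors on glutathione beads, barcoded with DNA and mixed with that sample, which were incubated with 200 nmole of a random double-stranded 16-mer DNA library in Tris/NaCl/DTT/glycerol buffer at room temperature for 30 min. After washing, the pools were crosslinked with 0.1% formaldehyde, proximity-ligated with BsaI/T4 ligase for 1 h at 37 °C, PCR-amplified and sequenced on an Illumina NextSeq500.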

ELK1 = biological target: T2, ELK1 (Homo sapiens, UniProt P19419 1-428); settings: protein: recombinant; tags: N-terminal GST; dsDNA, one strand shown
T2 sequence: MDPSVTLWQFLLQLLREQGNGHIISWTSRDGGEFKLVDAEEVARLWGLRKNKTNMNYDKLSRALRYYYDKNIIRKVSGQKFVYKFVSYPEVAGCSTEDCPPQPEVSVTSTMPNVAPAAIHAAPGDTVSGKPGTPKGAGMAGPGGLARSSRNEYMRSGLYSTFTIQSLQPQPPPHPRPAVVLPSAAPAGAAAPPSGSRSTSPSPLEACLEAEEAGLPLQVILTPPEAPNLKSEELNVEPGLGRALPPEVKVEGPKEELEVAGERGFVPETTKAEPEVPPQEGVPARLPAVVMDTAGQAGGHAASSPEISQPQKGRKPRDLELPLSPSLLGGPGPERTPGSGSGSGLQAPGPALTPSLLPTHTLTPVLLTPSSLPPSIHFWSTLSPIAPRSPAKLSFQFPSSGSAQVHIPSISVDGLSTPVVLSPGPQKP
Method in brief: as §1

GABPA = biological target: T3, GABPA (Homo sapiens, UniProt Q06546 1-454); settings: protein: recombinant; tags: N-terminal GST; dsDNA, one strand shown
T3 sequence: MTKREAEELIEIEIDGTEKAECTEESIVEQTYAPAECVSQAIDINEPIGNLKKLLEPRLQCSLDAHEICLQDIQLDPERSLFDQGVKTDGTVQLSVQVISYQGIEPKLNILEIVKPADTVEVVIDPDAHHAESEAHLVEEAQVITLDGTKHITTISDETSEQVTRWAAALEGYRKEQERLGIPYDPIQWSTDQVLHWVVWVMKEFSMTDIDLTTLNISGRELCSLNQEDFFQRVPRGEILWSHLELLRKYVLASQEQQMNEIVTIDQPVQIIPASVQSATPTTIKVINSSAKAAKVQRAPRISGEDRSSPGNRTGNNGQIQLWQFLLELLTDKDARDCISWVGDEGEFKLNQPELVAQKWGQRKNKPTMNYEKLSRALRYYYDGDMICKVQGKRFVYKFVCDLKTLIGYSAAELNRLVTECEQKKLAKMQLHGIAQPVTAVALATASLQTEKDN
Method in brief: as §1

ERG = biological target: T4, ERG (Homo sapiens, UniProt P11308 1-479); settings: protein: recombinant; tags: N-terminal GST; dsDNA, one strand shown
T4 sequence: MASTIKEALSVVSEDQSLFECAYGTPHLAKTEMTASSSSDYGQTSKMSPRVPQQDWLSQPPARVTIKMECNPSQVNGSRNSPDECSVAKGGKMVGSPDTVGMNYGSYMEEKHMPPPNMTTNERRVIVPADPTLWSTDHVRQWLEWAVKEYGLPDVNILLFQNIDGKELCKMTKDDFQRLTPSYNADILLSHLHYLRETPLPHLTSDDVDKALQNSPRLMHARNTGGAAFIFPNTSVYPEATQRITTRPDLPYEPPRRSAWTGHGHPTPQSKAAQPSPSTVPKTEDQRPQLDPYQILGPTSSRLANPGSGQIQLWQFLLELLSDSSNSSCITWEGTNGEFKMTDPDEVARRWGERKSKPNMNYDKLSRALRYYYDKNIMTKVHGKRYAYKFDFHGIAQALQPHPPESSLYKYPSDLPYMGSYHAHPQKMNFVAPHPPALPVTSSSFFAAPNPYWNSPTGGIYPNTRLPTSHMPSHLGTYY
Method in brief: as §1

ELF1 = ELF1 (Homo sapiens, UniProt P32519 1-619); settings: protein: recombinant; tags: N-terminal GST; dsDNA, one strand shown
Sequence of ELF1 (P32519 whole entry): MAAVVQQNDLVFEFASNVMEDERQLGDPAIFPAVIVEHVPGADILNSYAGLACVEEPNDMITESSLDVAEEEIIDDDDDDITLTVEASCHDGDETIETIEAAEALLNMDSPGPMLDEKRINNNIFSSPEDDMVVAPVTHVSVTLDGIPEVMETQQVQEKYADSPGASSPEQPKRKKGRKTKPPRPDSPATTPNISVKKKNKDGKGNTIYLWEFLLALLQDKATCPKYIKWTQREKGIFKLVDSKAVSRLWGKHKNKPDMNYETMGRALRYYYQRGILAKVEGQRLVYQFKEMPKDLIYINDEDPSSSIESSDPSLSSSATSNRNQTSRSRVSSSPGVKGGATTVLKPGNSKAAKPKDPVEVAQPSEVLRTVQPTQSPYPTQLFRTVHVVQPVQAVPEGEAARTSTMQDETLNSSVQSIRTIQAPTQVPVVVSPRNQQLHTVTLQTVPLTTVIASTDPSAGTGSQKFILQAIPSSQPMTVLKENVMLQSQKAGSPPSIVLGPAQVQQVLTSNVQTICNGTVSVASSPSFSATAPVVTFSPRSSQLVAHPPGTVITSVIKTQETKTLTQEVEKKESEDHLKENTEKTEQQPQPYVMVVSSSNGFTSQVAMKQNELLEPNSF
Method in brief: as §1

EHF = biological target: T5, EHF (Homo sapiens, UniProt Q9NZC4 1-300); settings: protein: recombinant; tags: N-terminal GST; dsDNA, one strand shown
T5 sequence: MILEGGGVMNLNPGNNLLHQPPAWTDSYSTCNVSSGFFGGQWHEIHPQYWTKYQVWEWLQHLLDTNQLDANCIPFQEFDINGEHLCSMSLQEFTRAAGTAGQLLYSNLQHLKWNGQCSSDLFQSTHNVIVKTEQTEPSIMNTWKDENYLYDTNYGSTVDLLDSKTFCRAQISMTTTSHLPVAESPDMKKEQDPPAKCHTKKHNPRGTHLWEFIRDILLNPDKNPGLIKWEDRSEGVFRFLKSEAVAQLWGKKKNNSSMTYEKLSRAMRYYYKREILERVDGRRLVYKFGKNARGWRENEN
Method in brief: as §1

SPI1 = SPI1 (Homo sapiens, UniProt P17947 1-270); settings: protein: recombinant; tags: N-terminal GST; dsDNA, one strand shown
Method in brief: as §1

SPIB = SPIB (Homo sapiens, UniProt Q01892 1-262); settings: protein: recombinant; tags: N-terminal GST; dsDNA, one strand shown
Sequence of SPIB (Q01892 whole entry): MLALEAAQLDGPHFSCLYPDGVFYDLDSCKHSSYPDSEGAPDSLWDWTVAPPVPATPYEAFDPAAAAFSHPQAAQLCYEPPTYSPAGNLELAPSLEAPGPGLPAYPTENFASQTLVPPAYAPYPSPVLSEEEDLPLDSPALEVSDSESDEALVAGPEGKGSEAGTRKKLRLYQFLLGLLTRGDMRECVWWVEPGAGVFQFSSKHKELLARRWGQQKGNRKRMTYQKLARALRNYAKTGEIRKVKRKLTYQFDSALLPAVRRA
Method in brief: as §1

ELK3 = biological target: T6, ELK3 (Homo sapiens, UniProt P41970 1-407); settings: protein: recombinant; tags: N-terminal GST; dsDNA, one strand shown
T6 sequence: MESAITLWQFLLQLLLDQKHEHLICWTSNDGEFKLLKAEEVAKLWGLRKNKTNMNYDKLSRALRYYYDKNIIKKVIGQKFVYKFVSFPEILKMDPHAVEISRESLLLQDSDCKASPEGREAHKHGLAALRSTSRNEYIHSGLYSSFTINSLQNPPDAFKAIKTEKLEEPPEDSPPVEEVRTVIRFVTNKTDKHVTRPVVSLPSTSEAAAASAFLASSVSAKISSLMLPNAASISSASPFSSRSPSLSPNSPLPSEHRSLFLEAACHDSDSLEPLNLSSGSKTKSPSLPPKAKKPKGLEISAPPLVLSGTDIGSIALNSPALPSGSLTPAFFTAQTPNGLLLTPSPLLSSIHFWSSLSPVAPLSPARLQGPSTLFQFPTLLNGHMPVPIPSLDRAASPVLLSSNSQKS
Method in brief: as §1

FEV = biological target: T7, FEV (Homo sapiens, UniProt Q99581 1-238); settings: protein: recombinant; tags: N-terminal GST; dsDNA, one strand shown
T7 sequence: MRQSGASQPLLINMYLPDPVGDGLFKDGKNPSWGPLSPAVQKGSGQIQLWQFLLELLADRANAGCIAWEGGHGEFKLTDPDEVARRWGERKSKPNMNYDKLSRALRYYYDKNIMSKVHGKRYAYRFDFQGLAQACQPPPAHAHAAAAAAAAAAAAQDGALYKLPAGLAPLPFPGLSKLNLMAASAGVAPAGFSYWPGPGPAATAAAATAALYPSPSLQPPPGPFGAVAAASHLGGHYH
Method in brief: as §1

ETV5 = ETV5 (Homo sapiens, UniProt P41161 1-510); settings: protein: recombinant; tags: N-terminal GST; dsDNA, one strand shown
Sequence of ETV5 (P41161 whole entry): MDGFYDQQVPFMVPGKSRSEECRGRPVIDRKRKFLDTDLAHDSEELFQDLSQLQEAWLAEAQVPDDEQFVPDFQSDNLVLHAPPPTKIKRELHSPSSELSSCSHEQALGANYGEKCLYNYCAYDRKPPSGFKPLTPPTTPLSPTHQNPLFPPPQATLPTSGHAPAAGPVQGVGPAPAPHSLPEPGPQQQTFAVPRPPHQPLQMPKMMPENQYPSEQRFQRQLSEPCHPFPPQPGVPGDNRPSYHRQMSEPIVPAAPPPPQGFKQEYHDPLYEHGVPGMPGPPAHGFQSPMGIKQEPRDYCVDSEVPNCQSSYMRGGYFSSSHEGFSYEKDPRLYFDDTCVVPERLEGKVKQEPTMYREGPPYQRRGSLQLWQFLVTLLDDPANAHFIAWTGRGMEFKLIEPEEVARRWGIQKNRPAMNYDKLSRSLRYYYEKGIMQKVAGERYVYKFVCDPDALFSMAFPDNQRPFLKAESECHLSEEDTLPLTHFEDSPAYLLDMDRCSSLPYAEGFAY
Method in brief: as §1

HSF1 = HSF1 (Homo sapiens, UniProt Q00613 1-529); settings: protein: recombinant; tags: N-terminal GST; chain copies: 3; dsDNA, one strand shown
Sequence of HSF1 (Q00613 whole entry): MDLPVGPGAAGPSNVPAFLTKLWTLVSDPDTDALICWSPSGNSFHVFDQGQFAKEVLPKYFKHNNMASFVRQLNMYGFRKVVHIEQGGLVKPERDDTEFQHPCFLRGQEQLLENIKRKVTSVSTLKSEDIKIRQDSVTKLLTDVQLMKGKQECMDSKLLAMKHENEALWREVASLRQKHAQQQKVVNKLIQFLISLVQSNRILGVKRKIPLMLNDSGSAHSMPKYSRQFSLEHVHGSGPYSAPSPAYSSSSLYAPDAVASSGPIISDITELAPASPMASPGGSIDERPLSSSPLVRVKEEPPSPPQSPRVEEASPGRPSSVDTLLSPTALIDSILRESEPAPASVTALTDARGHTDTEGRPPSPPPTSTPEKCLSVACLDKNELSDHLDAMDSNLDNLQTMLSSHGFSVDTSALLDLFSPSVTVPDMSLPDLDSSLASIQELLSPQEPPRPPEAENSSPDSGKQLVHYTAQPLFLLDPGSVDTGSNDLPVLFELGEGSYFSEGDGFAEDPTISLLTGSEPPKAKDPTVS
Method in brief: as §1

SPIC = biological target: T8, SPIC (Homo sapiens, UniProt Q8N5J4 1-248); settings: protein: recombinant; tags: N-terminal GST; dsDNA, one strand shown
T8 sequence: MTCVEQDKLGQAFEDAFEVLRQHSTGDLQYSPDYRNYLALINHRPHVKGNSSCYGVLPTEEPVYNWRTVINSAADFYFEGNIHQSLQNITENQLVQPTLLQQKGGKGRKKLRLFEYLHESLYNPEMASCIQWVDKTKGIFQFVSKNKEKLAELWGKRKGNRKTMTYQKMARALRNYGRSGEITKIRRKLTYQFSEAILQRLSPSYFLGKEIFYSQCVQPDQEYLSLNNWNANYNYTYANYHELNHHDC
Method in brief: as §1

ELF4 = ELF4 (Homo sapiens, UniProt Q99607 1-663); settings: protein: recombinant; tags: N-terminal GST; dsDNA, one strand shown
Sequence of ELF4 (Q99607 whole entry): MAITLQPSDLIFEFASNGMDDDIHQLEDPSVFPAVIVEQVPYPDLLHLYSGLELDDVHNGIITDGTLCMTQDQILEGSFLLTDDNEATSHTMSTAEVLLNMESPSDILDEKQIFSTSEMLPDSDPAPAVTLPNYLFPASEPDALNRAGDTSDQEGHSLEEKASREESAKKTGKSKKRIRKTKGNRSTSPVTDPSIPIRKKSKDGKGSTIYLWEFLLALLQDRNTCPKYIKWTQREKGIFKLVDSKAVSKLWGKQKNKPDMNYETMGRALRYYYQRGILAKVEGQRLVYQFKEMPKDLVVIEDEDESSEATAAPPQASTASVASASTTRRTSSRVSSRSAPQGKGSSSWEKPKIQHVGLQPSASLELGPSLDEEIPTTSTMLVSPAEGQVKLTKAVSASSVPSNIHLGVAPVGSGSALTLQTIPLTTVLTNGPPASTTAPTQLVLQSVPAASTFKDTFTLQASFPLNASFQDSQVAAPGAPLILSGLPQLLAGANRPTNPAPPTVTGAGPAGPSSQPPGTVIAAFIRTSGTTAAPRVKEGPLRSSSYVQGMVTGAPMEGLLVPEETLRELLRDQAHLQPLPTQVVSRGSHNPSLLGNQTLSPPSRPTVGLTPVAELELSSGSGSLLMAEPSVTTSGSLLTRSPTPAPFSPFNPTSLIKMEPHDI
Method in brief: as §1

ELK4 = biological target: T9, ELK4 (Homo sapiens, UniProt P28324-2 1-405); settings: protein: recombinant; tags: N-terminal GST; dsDNA, one strand shown
T9 sequence: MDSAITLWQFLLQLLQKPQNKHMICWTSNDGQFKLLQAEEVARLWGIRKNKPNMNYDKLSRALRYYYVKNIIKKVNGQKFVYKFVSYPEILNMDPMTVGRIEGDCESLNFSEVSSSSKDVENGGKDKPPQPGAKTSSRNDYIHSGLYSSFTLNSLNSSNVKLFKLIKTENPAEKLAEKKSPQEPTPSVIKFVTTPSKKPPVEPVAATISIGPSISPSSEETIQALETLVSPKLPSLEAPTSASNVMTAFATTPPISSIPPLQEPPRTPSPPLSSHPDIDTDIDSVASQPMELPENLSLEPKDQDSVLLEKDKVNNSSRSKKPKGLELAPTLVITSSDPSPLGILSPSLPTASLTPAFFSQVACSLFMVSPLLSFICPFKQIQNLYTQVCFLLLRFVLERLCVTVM
Method in brief: as §1

ETV2 = biological target: T10, ETV2 (Homo sapiens, UniProt O00321 1-342); settings: protein: recombinant; tags: N-terminal GST; dsDNA, one strand shown
T10 sequence: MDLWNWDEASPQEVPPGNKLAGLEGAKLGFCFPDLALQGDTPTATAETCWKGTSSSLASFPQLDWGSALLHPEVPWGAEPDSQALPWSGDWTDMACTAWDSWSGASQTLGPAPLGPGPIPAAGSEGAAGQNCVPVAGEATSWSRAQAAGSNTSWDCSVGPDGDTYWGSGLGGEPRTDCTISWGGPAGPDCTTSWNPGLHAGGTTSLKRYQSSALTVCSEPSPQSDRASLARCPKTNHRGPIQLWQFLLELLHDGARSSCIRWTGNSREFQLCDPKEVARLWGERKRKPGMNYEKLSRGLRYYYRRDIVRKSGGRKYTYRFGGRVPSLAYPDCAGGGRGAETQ
Method in brief: as §1

ELF3 = biological target: T11, ELF3 (Homo sapiens, UniProt P78545 1-371); settings: protein: recombinant; tags: N-terminal GST; dsDNA, one strand shown
T11 sequence: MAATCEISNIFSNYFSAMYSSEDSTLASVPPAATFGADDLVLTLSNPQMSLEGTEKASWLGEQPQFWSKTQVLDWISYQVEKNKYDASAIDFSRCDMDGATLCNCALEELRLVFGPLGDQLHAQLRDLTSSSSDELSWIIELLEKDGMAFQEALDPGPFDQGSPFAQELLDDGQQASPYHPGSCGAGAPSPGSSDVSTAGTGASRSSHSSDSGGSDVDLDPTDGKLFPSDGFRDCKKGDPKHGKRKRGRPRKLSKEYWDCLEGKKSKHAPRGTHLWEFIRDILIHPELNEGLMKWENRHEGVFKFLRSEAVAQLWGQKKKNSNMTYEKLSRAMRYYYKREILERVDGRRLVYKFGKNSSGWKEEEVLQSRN
Method in brief: as §1

CRX = CRX (Homo sapiens, UniProt O43186 1-299); settings: protein: recombinant; tags: N-terminal GST; dsDNA, one strand shown
Sequence of CRX (O43186 whole entry): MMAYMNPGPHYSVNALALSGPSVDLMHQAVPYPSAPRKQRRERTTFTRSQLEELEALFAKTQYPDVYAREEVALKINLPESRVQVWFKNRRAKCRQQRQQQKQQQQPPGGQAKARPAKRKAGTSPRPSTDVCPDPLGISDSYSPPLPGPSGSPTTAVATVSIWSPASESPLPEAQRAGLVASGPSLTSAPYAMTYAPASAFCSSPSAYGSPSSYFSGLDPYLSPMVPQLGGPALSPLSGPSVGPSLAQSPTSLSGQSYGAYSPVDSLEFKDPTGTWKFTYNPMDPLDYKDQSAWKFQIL
Method in brief: as §1

ETV1 = ETV1 (Homo sapiens, UniProt P50549 1-477); settings: protein: recombinant; tags: N-terminal GST; dsDNA, one strand shown
Sequence of ETV1 (P50549 whole entry): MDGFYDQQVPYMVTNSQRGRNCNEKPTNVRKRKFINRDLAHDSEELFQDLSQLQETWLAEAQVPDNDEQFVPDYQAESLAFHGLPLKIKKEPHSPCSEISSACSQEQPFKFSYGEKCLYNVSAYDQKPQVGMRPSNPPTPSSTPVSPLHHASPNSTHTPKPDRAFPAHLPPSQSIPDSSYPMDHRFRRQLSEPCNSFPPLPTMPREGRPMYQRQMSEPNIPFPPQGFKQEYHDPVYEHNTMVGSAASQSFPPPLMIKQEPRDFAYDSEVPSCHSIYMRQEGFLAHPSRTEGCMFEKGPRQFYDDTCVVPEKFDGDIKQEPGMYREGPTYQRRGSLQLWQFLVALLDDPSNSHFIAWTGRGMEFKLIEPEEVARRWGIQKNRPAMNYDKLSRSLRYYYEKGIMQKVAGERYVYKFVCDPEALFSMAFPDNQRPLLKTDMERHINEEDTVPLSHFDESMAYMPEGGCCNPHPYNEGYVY
Method in brief: as §1

CTCTTA
binding signal (FLI1): 1.35 fold enrichment (6-mer frequency, TF over GST control)
binding signal (ELK1): 1.4 fold enrichment (6-mer frequency, TF over GST control)
binding signal (GABPA): 1.45 fold enrichment (6-mer frequency, TF over GST control)
binding signal (ERG): 1.27 fold enrichment (6-mer frequency, TF over GST control)
binding signal (ELF1): 1.51 fold enrichment (6-mer frequency, TF over GST control)
binding signal (EHF): 1.23 fold enrichment (6-mer frequency, TF over GST control)
binding signal (SPI1): 1.4 fold enrichment (6-mer frequency, TF over GST control)
binding signal (SPIB): 1.32 fold enrichment (6-mer frequency, TF over GST control)
binding signal (ELK3): 1.36 fold enrichment (6-mer frequency, TF over GST control)
binding signal (FEV): 1.34 fold enrichment (6-mer frequency, TF over GST control)
binding signal (ETV5): 1.41 fold enrichment (6-mer frequency, TF over GST control)
binding signal (HSF1): 1.52 fold enrichment (6-mer frequency, TF over GST control)
binding signal (SPIC): 1.4 fold enrichment (6-mer frequency, TF over GST control)
binding signal (ELF4): 1.32 fold enrichment (6-mer frequency, TF over GST control)
binding signal (ELK4): 1.34 fold enrichment (6-mer frequency, TF over GST control)
binding signal (ETV2): 1.49 fold enrichment (6-mer frequency, TF over GST control)
binding signal (ELF3): 1.27 fold enrichment (6-mer frequency, TF over GST control)
binding signal (CRX): 2.2 fold enrichment (6-mer frequency, TF over GST control)
binding signal (ETV1): 1.38 fold enrichment (6-mer frequency, TF over GST control)
